Among the test systems are DU-145 prostate; K-562 leukemia; MALME-3M melanoma; MDA-MB-231 breast; RXF 393 renal; SF-268 CNS; SF-295 CNS; SF-539 CNS; UACC-257 melanoma; M14 melanoma.
Assay in all cases: NCI-60 one-dose screen, 48 h (100 = growth as untreated, 0 = no growth, -100 = all killed)
Holding throughout (details): 10 µM unless noted

Where “and” joins values, the source holds several entries; their conditions need not be identical. Identical values can stand only once. The panel holds about 83,000 compounds, 20% with a hit somewhere; the sample as a whole holds those more often.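 In brief: 96-well plates, 48 h treatment, single concentration, percent growth endpoint.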 Unmarked numbers belong to inactive results. Calls of active or inactive are those of the source. The calls were made as follows: active = growth percent below 10; inactive = the rest.

For the compound `Nc1ncc(-c2ccc3ncnc(N4CCc5ccc(Cl)cc54)c3c2)cc1C(F)(F)F`, the growth in the experiment on DU-145 prostate was 17.6%; in the experiment on K-562 leukemia it was 30.5%; with MALME-3M melanoma, -0.57% (active); in the experiment with MDA-MB-231 breast, 21.8%; in the experiment on RXF 393 renal, -38.8% (active); in the experiment on SF-268 CNS, 22.4%. Also, the growth is 19.3% with SF-295 CNS, 2.93% (active) with SF-539 CNS, 29.3% with UACC-257 melanoma and 26.7% with M14 melanoma.
For `O=C(NNc1ccccc1)C1CCCN1` (stereo not given), the growth with DU-145 prostate was 60.7%; in the experiment with K-562 leukemia, 11%; in the experiment with MALME-3M melanoma it was 76.4%; with MDA-MB-231 breast it was 86.1%; in the experiment with RXF 393 renal it was 107%; in the experiment on SF-268 CNS, 64.6%. The growth in the experiment on SF-295 CNS is 85%; in the experiment with SF-539 CNS, 80.5%; in the experiment with UACC-257 melanoma, 88.6%; with M14 melanoma, 43.1%.
As to `CN(C)C(=O)c1cc2cnc(Nc3ccc(-c4csc5c(=S)cc(N6CCOCC6)oc45)cc3)nc2n1C1CCCC1`, the growth in the experiment on DU-145 prostate was 16.9%; in the experiment with K-562 leukemia, 10%; with MALME-3M melanoma it was 17.8%; in the experiment with MDA-MB-231 breast, 10.2%; with RXF 393 renal, -53.9% (active); in the experiment on SF-268 CNS, 11.1%. Besides, the growth in the experiment on SF-295 CNS was 1.23% (active); in the experiment with SF-539 CNS it was -24.5% (active); with UACC-257 melanoma it was 4.13% (active); with M14 melanoma, 7.51% (active).
`CC/C(=C(/c1ccc(O)cc1)c1ccc(OCCN2CCCCCC2)cc1)c1ccc(Cl)cc1`: the growth with DU-145 prostate was 82.9%; in the experiment on K-562 leukemia it was -21.5% (active); in the experiment on MALME-3M melanoma it was 47.5%; in the experiment on MDA-MB-231 breast, 88.4%; with RXF 393 renal, 63.7%; in the experiment with SF-268 CNS, 63.4%. The growth was 87.8% with SF-295 CNS, 78.2% in the experiment with SF-539 CNS, 87.3% in the experiment with UACC-257 melanoma and 17% with M14 melanoma.
As to `CN(Cc1ccccc1)c1nc(Cl)c(C2CC(c3ccc(F)cc3)=NN2C=O)s1` (stereo not given), the growth in the experiment on DU-145 prostate is 104%; in the experiment with K-562 leukemia, 77.9%; in the experiment on MALME-3M melanoma, 105%; in the experiment on MDA-MB-231 breast it was 97%; in the experiment on RXF 393 renal it was 92.9%; in the experiment with SF-268 CNS it was 91.2%. Further, the growth with SF-295 CNS is 92.2%; with SF-539 CNS, 107%; in the experiment on UACC-257 melanoma, 103%; with M14 melanoma, 92.8%.
With `O=Nc1ccc(NO)c2ccccc12`, the growth in the experiment on DU-145 prostate is 107% and 98%; in the experiment with K-562 leukemia it was 111% and 56.5%; in the experiment on MALME-3M melanoma it was 118% and 69.6%; with MDA-MB-231 breast it was 89% and 73.5%; in the experiment on RXF 393 renal, 114% and 97.2%; in the experiment with SF-268 CNS it was 102% and 83.9%. The growth was 99.3% and 121% with SF-295 CNS; 96.8% and 109% in the experiment with SF-539 CNS; 104% and 52.4% in the experiment on UACC-257 melanoma; 99.2% and 93.7% in the experiment with M14 melanoma.
`CCN(CC)CCOc1ccccc1C`: the growth was 113% in the experiment with DU-145 prostate; 97.5% with K-562 leukemia; 105% in the experiment with MALME-3M melanoma; 103% in the experiment with MDA-MB-231 breast; 160% in the experiment with RXF 393 renal; 120% in the experiment with SF-268 CNS. In addition, the growth in the experiment with SF-295 CNS was 101%; in the experiment on SF-539 CNS it was 93.7%; in the experiment with UACC-257 melanoma it was 106%; in the experiment with M14 melanoma, 98.8%.
As for `COc1ccc(-c2csc(NC(=O)CN3CCN(CCO)CC3)n2)cc1NS(=O)(=O)c1cccc2c(N(C)C)cccc12`, the growth in the experiment with DU-145 prostate was 78.4%; in the experiment with K-562 leukemia, 23.1%; in the experiment on MALME-3M melanoma it was -67.9% (active); in the experiment with MDA-MB-231 breast, 71.9%; in the experiment with RXF 393 renal, 57.7%; in the experiment on SF-268 CNS it was 81.2%. Moreover, the growth in the experiment with SF-295 CNS is 29.7%; with SF-539 CNS, 65.7%; with UACC-257 melanoma, 68.4%; in the experiment with M14 melanoma it was -73.6% (active).
In the case of `COc1ccc2nc3cc(Cl)ccc3c(NCCCNCCC(C)O)c2c1` (stereo not given), the growth in the experiment on DU-145 prostate is -16.2% (active); in the experiment on K-562 leukemia, -18.1% (active); in the experiment with MALME-3M melanoma, -76.1% (active); in the experiment with MDA-MB-231 breast, -47.5% (active); in the experiment on RXF 393 renal, -67.6% (active); in the experiment with SF-268 CNS it was -25.9% (active). Also, the growth is -11.9% (active) with SF-295 CNS, -56.9% (active) in the experiment with SF-539 CNS, -83.9% (active) in the experiment with UACC-257 melanoma and -82% (active) with M14 melanoma.
As for `COc1cc(CNC(=O)CCCC/C=C/C(C)C)ccc1OCc1cn(-c2ccc([N+](=O)[O-])cc2)nn1`, the growth was 105% in the experiment with DU-145 prostate; 74.5% with K-562 leukemia; 98.4% in the experiment with MALME-3M melanoma; 75.3% with MDA-MB-231 breast; 99.7% in the experiment with RXF 393 renal; 86.1% with SF-268 CNS. The growth in the experiment on SF-295 CNS was 89%; in the experiment on SF-539 CNS it was 104%; in the experiment on UACC-257 melanoma it was 82.6%; in the experiment on M14 melanoma it was 89.7%.
`CC1(C)C(N)=Nc2cc(OCCCN3Cc4ccc(OCCc5cn(CC(=O)N6CCC(CCN7CCCC7)CC6)nn5)cc4C3)c(OCC3CC3)cc21`: the growth with DU-145 prostate is 111%; in the experiment with K-562 leukemia, 88%; in the experiment with MALME-3M melanoma, 106%; with MDA-MB-231 breast, 112%; with RXF 393 renal it was 113%; in the experiment with SF-268 CNS, 86%. In addition, the growth is 100% in the experiment with SF-295 CNS, 97% in the experiment with SF-539 CNS, 112% in the experiment with UACC-257 melanoma and 108% with M14 melanoma.
Consider `O=[N+]([O-])c1ccc2[nH]c3nccc(NCc4cccc(Cl)c4)c3c2c1`, for which the growth in the experiment with DU-145 prostate is 64.6%; in the experiment with K-562 leukemia it was 79.4%; in the experiment on MALME-3M melanoma, 46.4%; in the experiment with MDA-MB-231 breast, 80.2%; in the experiment on RXF 393 renal, 66.4%; in the experiment with SF-268 CNS, 46.1%. Further, the growth with SF-295 CNS is 67.3%; in the experiment with SF-539 CNS it was 71.1%; in the experiment with UACC-257 melanoma, 85.5%; in the experiment on M14 melanoma, 83.4%.
As to `COc1ccc(NC(=O)Nc2ccccc2CNc2nc(Nc3ccc(OCCN4CCCC4)cc3)ncc2Cl)cc1`, the growth was 18% in the experiment with DU-145 prostate; 0.588% (active) with K-562 leukemia; -63.7% (active) in the experiment with MALME-3M melanoma; -59.1% (active) in the experiment with MDA-MB-231 breast; -75.6% (active) with RXF 393 renal; 35.8% in the experiment with SF-268 CNS. Further, the growth in the experiment on SF-295 CNS is 11.1%; in the experiment with SF-539 CNS, -84.2% (active); with UACC-257 melanoma, -46.8% (active); with M14 melanoma, -75.6% (active).
